Source: PubChem BioAssay
The list is not random: actives were taken first. Their share in the collection is about 12%.
MARV entry inh: qHTS for inhibitors of binding or entry into cells for Marburg Virus; Marburg virus pseudotyped entry inhibition, cell reporter; Potency, µM (doses to about 37.8 µM), inactives show at the highest dose activity change, negative = inhibition, actives largely listed as inhibitors; actives 1.8% (n = 300,000); AID 540276, 2011; calls by dose curve; tested in HEK293 cells; further: potency means the concentration at half of the fitted maximal effect; on the % scale 0 is the no-effect control and ±100 the full control effect
Shiga inhibitor: A qHTS for Small Molecule Inhibitors of Shiga Toxin; Vero cells, Shiga toxin protein synthesis inhibition reporter; inhibition, % at 38.7 µM; actives 9.2% (n = 290,000); in the data active means inhibition mostly above about 28%, no sharp cut-off; inactive means mostly below about 43%; further: 0% is about no effect
CHX counter: Cycloheximide Counterscreen for Small Molecule Inhibitors of Shiga Toxin; max response, %; AID 2314, 2010; actives 12% (n = 300,000); cell reporter, cycloheximide protein synthesis inhibition counterscreen; in the data active means max response mostly above about 13%, no sharp cut-off; inactive means mostly below about 14%; further: read at 38.3 µM for the half of the compounds with a filed dose; 0% is about no effect
Lassa entry inh: qHTS for Inhibitors of binding or entry into cells for Lassa Virus | Potency, µM (series often up to 37.9 µM), inactives show top-dose activity change, negative = inhibition, most hits filed as inhibitors | Lassa virus pseudotype entry inhibition, cell reporter | actives 1.2% (n = 300,000) | AID 540256, 2011; calls by dose curve; tested in HEK293 cells; further: potency means the concentration at half of the fitted maximal effect; on the % scale 0 is the no-effect control and ±100 the full control effect; nearly all actives have a fitted effect of over 50% in size
Numbers without * were called inactive; ? = inconclusive; · = not tested or not shown; + = active, no number; ! = repeats disagree; [ ] = dose if it differs, or a comment.

SMILES	MARV entry inh	Shiga inhibitor	CHX counter	Lassa entry inh
COc1ccc(/C=C/C(=O)Nc2ccccc2C(=O)NCC(c2ccc(OC)cc2)N(C)C)cc1 (stereo not drawn)	?	39.5*	10.0	?
COc1ccc2c(c1)C(=O)[C@@H](OC(=O)Nc1cc(OC)c(OC)c(OC)c1)[C@H](c1ccc(OC)c(Br)c1)O2	-20.8%[14.2 µM]	·	·	·
COC(=O)c1sccc1NC(=O)Nc1ccccc1Cl	4.8%[46.1 µM]	-10.7	-1.7	-6.2%[46.1 µM]
O=C1SC(Cc2ccccc2)C(=O)N1c1ccccc1 (stereo not drawn)	?	19.9	0.9	-9.5%
Cc1cc(N2CCC(C(=O)Nc3ccc(Cl)cc3)CC2)n2nc(C)c(-c3ccc(Cl)cc3)c2n1	8.4%[46.1 µM]	·	·	24.0%[46.1 µM]
Cc1cc(=O)[nH]c(NCc2ccc(Cl)cc2)n1	·	10.7	3.8	·
Cc1ccccc1C(=O)NCCCc1ccccc1	?	139.8*	39.1*	?
CCOC(=O)c1cnc(-c2ccccc2)nc1N1CCOCC1	-12.3%[46.1 µM]	-5.1	-2.2	0.0%
COc1ccc(O[C@H]2C=C[C@@H](c3ccccc3)O[C@H]2COC(=O)NCc2cccc3ccccc23)cc1	-28.0%[14.2 µM]	·	·	·
N#Cc1ccccc1NS(=O)(=O)c1ccc(N2CCCCS2(=O)=O)cc1	·	·	·	-4.1%[46.1 µM]
[O-][n+]1onc2c1CCC(=N/O)/C2=N\Nc1ccccc1	·	55.3	19.4*	·
Cc1cc(C(=O)Nc2ccc3c(c2)OCCO3)co1	-21.2%	75.8*	57.2*	?
COCCN(C(=O)COC(=O)Cc1ccc(Cl)cc1Cl)c1c(N)n(Cc2ccccc2)c(=O)[nH]c1=O	5.4%	·	·	11.9%
O=C(Nc1nc(-c2cccc(Br)c2)cs1)Oc1ccccc1	18.1%	28.7	21.6	?
CN1CCN(c2ccc(NC(=O)c3ccccc3Br)cc2)CC1	0.7%	+	18.1*	15.1%
O=C(Nc1ccccc1Cl)c1cccc(COc2cc(Cl)ccc2Cl)c1	-5.3%	50.9*	41.6*	?
O=C1/C(=C/N(C(=O)c2ccco2)c2ccc(Br)cc2)Sc2ccccc21	?	0.0	37.1*	?
CCc1ccccc1N1C(=O)C(Cl)=C(N2CCOCC2)C1=O	·	·	-2.6	·
O=C1C(c2cc(=O)c3ccccc3[nH]2)=C(O)c2ccccc21	5.62µM*	136.7*	41.9*	?
CC(OC(=O)c1ccco1)C(=O)NC1CCCCC1 (stereo not drawn)	-2.2%	-19.6	-3.3	0.9%
CC(=Nc1cccc(C)c1)c1sc2ccccc2c1O	-14.8%	108.6*	45.2*	-4.5%
Cc1noc(C)c1CSCC(=O)Nc1nc2ccccc2s1	-13.7%[46.1 µM]	7.8	21.0*	4.2%[46.1 µM]
Cc1ccccc1/C=N/NC(=O)c1sccc1C	-23.5%	66.3*	37.8*	-14.4%
O=C(c1ccccc1)c1ccc2c(c1)OCCOCCOCCO2	·	48.8*	14.0*	·
Cn1nc(-c2ccccc2)cc1NC(=O)C1CCCCC1	·	58.9	40.8*	·
SMILES	MARV entry inh	Shiga inhibitor	CHX counter	Lassa entry inh
Cc1csc(CNC(=O)c2cc(COc3c(C)cccc3C)on2)n1	·	15.8	10.8	·
CC(C)Cc1nn2c(=O)cc(COC(=O)c3cccc(NC(=O)c4cccs4)c3)nc2s1	·	·	·	11.7%[46.1 µM]
COCC(=O)N(C)c1nnc(-c2cnc(C)cn2)s1	-0.1%	60.9	23.6*	4.9%
CCOc1ccc(-c2noc(-c3ccncc3)n2)cc1OCC	18.8%	18.6	-1.3	-7.9%
CSc1n[nH]c(NCc2ccccc2)n1	8.5%	28.8*	9.4	-1.4%
CCCSc1nnc(NC(=O)CCc2ccccc2)s1	·	-5.8	-3.4	·
COc1ccc2nc(N)sc2c1	4.5%	8.8	13.5	7.9%
O=C(O)c1ccccc1Oc1ccc(Oc2ccccc2)cc1	·	24.7	7.5*	·
O=C(NC(N1CCOCC1)C(Cl)(Cl)Cl)c1ccco1 (stereo not drawn)	4.3%[46.1 µM]	128.5*	70.4*	-10.3%
CN(C(=O)c1ccccn1)c1nnc(-c2ccncc2)s1	0.7%	·	·	·
O=c1n(Cc2ccccc2Cl)nc2n1-c1ccccc1SC2	·	40.1*	48.2*	·
CC(C)n1c(SCC(=O)Nc2ccc(N3CCOCC3)cc2)nnc1-c1ccco1	5.3%[46.1 µM]	18.9	3.7	18.6%
O=C1N/C(=C\c2ccc(O)cc2)C(=O)c2ccccc21	?	42.0	33.9*	?
Cc1ccc(/C=N/NC(=O)C(C)Oc2ccccc2[N+](=O)[O-])s1 (stereo not drawn)	?	14.5	2.3	-4.5%
Clc1ccc(-c2csc(N3CCOCC3)n2)cc1	?	56.4*	47.2*	?
COC(=O)c1ccc(C(=O)OC)c(NC(=O)Nc2ccc3c(c2)OCO3)c1	1.5%	61.7*	24.6*	?
Nc1[nH]c(N=NC(=O)c2ccc(Cl)cc2)c2ccccc12	?	95.1*	32.3*	5.5%
O=C(NC(=S)Nc1ccc(NC(=O)c2cccs2)cc1)c1ccco1	7.6%	11.5	7.8	8.4%
CCOC(=O)c1ccc(Nc2ncnc3ccccc23)cc1	?	47.6	46.3*	-0.6%[46.1 µM]
COC(=O)c1cc(S(=O)(=O)N2c3ccccc3CC2C)cn1C (stereo not drawn)	-13.4%[46.1 µM]	-5.6	-2.5	-20.1%[46.1 µM]
COc1ccc(-c2cc(=O)oc3c4c(ccc23)OCN(Cc2cccc(OC)c2)C4)cc1	-23.3%[46.1 µM]	·	·	6.4%[46.1 µM]
CCN(C(=O)c1cc2cc3ccc(C)cc3nc2o1)c1ccc(OC)cc1	-6.7%	37.3*	36.2*	?
Cc1ccc(C(=O)NCC(=O)NCCCc2ccccc2)s1	24.6%[46.1 µM]	27.9	23.6	-0.3%[46.1 µM]
CC1CCCC/C1=N\NC(=S)NCCc1ccccc1 (stereo not drawn)	·	98*	44*	·
Clc1ccc(/C=N/NC2=Nc3cccc4cccc2c34)cc1	?	85.3*	24.3*	?
SMILES	MARV entry inh	Shiga inhibitor	CHX counter	Lassa entry inh
O=C(CCN1C(=O)C2C3C=CC(C4CC34)C2C1=O)Oc1cccc2cccnc12 (stereo not drawn)	16.4µM*	-26.8	-1.9	-20.2%
Nc1nc(-c2ccccc2)c(CCCOc2ccc(NC(=O)CBr)cc2)c(=O)[nH]1	-10.5%	·	·	-15.4%
S=c1[nH]cc(-c2ccc(Cl)cc2)n1Cc1ccccc1	·	13.4	14.0*	·
CC(NC1=CC(=O)c2cccnc2C1=O)C(O)c1ccccc1 (stereo not drawn)	11.2µM*	·	·	?
O=[N+]([O-])c1ccccc1COc1ccc(Cl)c2cccnc12	·	61.8*	22.6*	·
CCOC(=O)c1c(/N=C/N(C)C)sc(/C=N/Nc2ccccc2)c1-c1ccc(Cl)cc1	?	-6.2	-4.4	-3.2%
COc1ccc(C2SCCN2C(=S)Nc2ccc(Cl)cc2)cc1 (stereo not drawn)	-16.7%	23.5	28.8*	-10.4%
O=C(Nc1ccc(Cl)cc1)OC1CN2CCC1CC2 (stereo not drawn)	9.9%	42.0*	26.7*	?
CC1CCCCN1C(=O)CSc1nnc(-c2ccccc2F)o1 (stereo not drawn)	-9.3%[46.1 µM]	94.2*	35.0*	?
